This is an account of results in PubChem BioAssay AID1745847 (National Center for Advancing Translational Sciences (NCATS), 2022).

Screen size: about 2,100 compounds; about 670 (32%) were called active. Roughly 50% stayed inconclusive and do not appear here. Calls come from the whole dose curve; as a rule, active = well fitted inhibition curve with a large enough effect; inconclusive = small, poorly fitted or top-dose-only effect; inactive = no such curve, though single readings can be large or run the other way. The list shows a part of the results.
% is set by controls: 0 for no effect and ±100 for the full control effect; potency is the fitted concentration of half-maximal effect.

A short description of this test: CMV-Luciferase Counterscreen for Inhibitors of ATXN expression. Note: nearly all actives have a fitted effect of over 55% in size. Particulars: HEK-293 CMV-luciferase reporter, luminescence, 24 h; series mostly up to 57.5 µM. Background: The purpose of a counterscreen is to sort out artefacts and off-target activity.
On to `Cc1cc(N2CCN(Cc3nc(-c4ccc(Cl)cc4)oc3C)CC2)cc(C)n1`, for which the Potency is 25.1 µM (active). On the same count and under the same terms, then `Cc1cc2sc3ccc(C#CC4(O)CCCCC4)cc3c(=O)c2cc1C`, with 0.0316 µM (active); and `CN(C)CCNC(=O)c1cccc2nc3cccc(F)c3nc12`, with 10 µM (active). The same measure, in the same setting: the figure for `CC(C)NC1CCC(Nc2ccnc3cc(Cl)ccc23)CC1` (stereo not drawn) is 17.8 µM (active); for `Cc1ccc(C(=O)O)cc1N1C(=O)c2cccc3c([N+](=O)[O-])ccc(c23)C1=O` it is “inactive”.

Consider `COCc1ccc(CN2CCC(C(=O)Nc3cccc(-c4cccc(Cl)c4)c3)CC2)o1`, for which the Potency is 14.1 µM (active). Still for that read-out and setting: the figure for `COC(=O)c1cc(NC(=O)c2cc(-c3ccc(C(F)(F)F)cc3)oc2C(F)(F)F)ccc1N1CCOCC1` is 22.4 µM (active); for `O=C1c2cc(Cl)ccc2-c2c(O)cc(Cl)cc21` it is “inactive”; for `O=c1c(Cc2ccccc2)c(O)nc2n1CCS2` it is “inactive”. Same read-out and setting: then `O=C(CCC(=O)Nc1ccc(Br)cc1)N/N=C/c1ccccc1O`, with 1.26 µM (active); and `CCc1ccc(/C=C/C(=O)c2cc(Br)ccc(=O)c2O)cc1`, with “inactive”. For `Nc1nc(NCCc2ccccc2)nc(NCc2ccccc2)c1[N+](=O)[O-]`, the Potency result was “inactive”. Still for that read-out and setting: the entry for `CCCCNCCCOc1cccc(Cl)c1Cl` is “inactive”; for `COc1cccc(/C=N/NC(=O)CSCC(=O)Nc2ccccc2)c1O` it is 1.26 µM (active); for `Cc1cc(Cl)c(C(=O)Nc2cccc(C(F)(F)F)c2)c(C)n1` it is 17.8 µM (active). On the same count and under the same terms, then `CCN1CCN(C2=C(NS(=O)(=O)c3ccc(C)cc3)C(=O)c3ccccc3C2=O)CC1`, with 3.55 µM (active); and `NC(Cc1ccc(Cl)cc1)c1csc(Nc2nccc(C(F)(F)F)n2)n1` (stereo not drawn), with “inactive”; and `Cc1nc2ncnn2c(N2CCN(c3cccc(C(F)(F)F)c3)CC2)c1C`, with 2.51 µM (active). For `Cn1c(=O)c2c(nc(SCCN3CCOCC3)n2Cc2cccc3ccccc23)n(C)c1=O`, the activity change, negative = inhibition was -18.8% [at 11.4 µM] (inactive). For `Fc1ccc2[nH]c3c(NCc4ccccc4)ncnc3c2c1`, the Potency was 0.631 µM (active). As for `O=C(c1ccco1)N1CCCC(c2nc(-c3ccc(S(=O)(=O)NCc4ccccc4)cc3)no2)C1` (stereo not drawn), the Potency was 11.2 µM (active). On the same count and under the same terms, the figure for `Oc1ccc(N2CCN(c3ccnc4cc(Cl)ccc34)CC2)cc1` is 11.2 µM (active). Still for that read-out and setting: the figure for `Cc1cc(C(=O)N/N=C/c2cc(Br)cc([N+](=O)[O-])c2O)c2ccccc2n1` is 3.55 µM (active). For `O=c1c2c(-c3ccccc3)csc2nc2c3ccccc3c(NCCN3CCOCC3)nn12`, the activity change, negative = inhibition was -12% [at 11.4 µM] (inactive).

Take `CCn1c(C)cc(C(=O)COC(=O)c2ccccc2[N+](=O)[O-])c1C`: the Potency was 22.4 µM (active). `N=c1c2c(n(Cc3ccc(Br)cc3)c3c1CCC3)CCCC2`: the Potency was 0.501 µM (active). Take `CCOC(=O)/C=C/C(=O)Nc1ccc(Oc2ccccc2)cc1`: the activity change, negative = inhibition is -6.32% [at 11.4 µM] (inactive).

As for `O=C(NCc1ccco1)/C(=C/c1cccc(C(F)(F)F)c1)c1nc2ccccc2[nH]1`, the activity change, negative = inhibition is -12% [at 11.4 µM] (inactive).

Regarding `OC(c1ccccc1)(c1nc(-c2cc3ccccc3o2)cs1)C(F)(F)F` (stereo not drawn), the Potency entry was “inactive”. Same read-out and setting: the figure for `O=C(COc1nsnc1N1CCOCC1)N/N=C/c1ccccc1O` is 11.2 µM (active). In the case of `Cc1cccc(N=C2NN=C(c3c(C)[nH]c4ccccc34)CS2)c1`, the Potency is 12.6 µM (active). With `Cc1ccc(S(=O)(=O)N(Cc2ccccc2)c2ccccc2C(=O)NCc2ccco2)cc1`, the Potency is 22.4 µM (active). `CC[C@H]1CN2CCc3cc(OC)c(OC)cc3C2C[C@@H]1C[C@H]1NCCc2cc(OC)c(OC)cc21` (stereo partly drawn): the Potency is 1.12 µM (active). With `O=[N+]([O-])c1ccc(O)c2ncccc12`, the Potency is 7.08 µM (active). On the same count and under the same terms, the figure for `O=C(N/N=C/c1cc(Br)ccc1OC(=O)c1ccc(Br)cc1)c1ccncc1` is 3.98 µM (active); for `CC(C)(C)c1ccc(Oc2ccc(N)cn2)cc1` it is 3.98 µM (active). On the same count and under the same terms, the figure for `O=C(Nc1ccc2c(c1)CCC2)C1CCN(c2c3c(nc4ncnn24)CCC3)CC1` is 7.08 µM (active). In the case of `O=C(Nc1nc2cc(Cl)ccc2s1)C1CCCN(S(=O)(=O)c2cccc3cccnc23)C1` (stereo not drawn), the Potency is 25.1 µM (active). Still for that read-out and setting: the figure for `O=C(NC1CCN(Cc2ccccc2)CC1)c1cccc(S(=O)(=O)Nc2ccc(SC(F)F)cc2)c1` is 14.1 µM (active); for `Cc1nc(N2CCN(c3ccccn3)CC2)c2c(C)c(C(=O)N3CCN(c4ccc(F)cc4)CC3)sc2n1` it is 14.1 µM (active); for `Cc1cc(C)c2nc(N(CCCN(C)C)C(=O)c3ccc4c(c3)OCCO4)sc2c1` it is 28.2 µM (active). Still for that read-out and setting: then `O=c1c2ccccc2sc2c(CO)ccc(NCCN3CCCCC3)c12`, with 22.4 µM (active); and `CCn1cc(C(=O)NCCCN2CCCC(C)C2)c(=O)c2cc(S(=O)(=O)N3CCc4ccccc4C3)ccc21` (stereo not drawn), with “inactive”; and `O=C(N/N=C\c1cc(Cl)ccc1O)c1ccc(S(=O)(=O)N2CCCCC2)cc1`, with 0.316 µM (active).

In the case of `Nc1ccc(OC(=O)Nc2ccc(O)cc2)cc1`, the Potency is 12.6 µM (active). On to `COc1ccccc1N(CC(=O)NCCSCc1ccc(C)cc1)S(=O)(=O)c1ccccc1`, for which the Potency was 22.4 µM (active).

Regarding `Cc1ccc2nc(N(CCCN(C)C)C(=O)c3ccc(S(=O)(=O)N4CCCCCC4)cc3)sc2c1`, the activity change, negative = inhibition is -18.5% [at 11.4 µM] (inactive). As to `Cc1cc(/C=N/n2cnnc2)c(C)n1-c1ccc(OCc2ccc(Cl)cc2Cl)cc1`, the Potency is 12.6 µM (active). With `NC(Cc1ccc(C(F)(F)F)cc1)c1csc(Nc2nccc(C(F)(F)F)n2)n1` (stereo not drawn), the activity change, negative = inhibition was -10.1% [at 11.4 µM] (inactive). With `COc1ccc(/C=N/NC(=O)c2nc(-c3ccccc3)n(-c3ccccc3)n2)c(O)c1`, the Potency was 8.91 µM (active). Turning to `COc1ccc(N2CCN(c3ccnc4cc(Cl)ccc34)CC2)cc1`, the Potency is 3.98 µM (active). With `Cc1cccn2c(=O)c3cc(C(=O)NCCc4ccccc4)c(=N)n(CCCn4ccnc4)c3nc12`, the Potency entry was “inactive”. Consider `Cc1cc(C(=O)CN2C(=O)c3ccccc3S2(=O)=O)c(C)n1CC1CCCO1` (stereo not drawn), for which the Potency was 0.501 µM (active).

`CCc1nc(N)nc(N)c1-c1ccc(N(C)Cc2ccccc2)c([N+](=O)[O-])c1`: the Potency is 0.501 µM (active). `O=C(/C=C/c1ccccc1)c1cc(Br)ccc(=O)c1O`: the Potency entry is “inactive”. On the same count and under the same terms, then `O=C(NCc1ccco1)c1nc2c(nnn2Cc2ccccc2Cl)c(=O)[nH]1`, with 1.58 µM (active). The same measure, in the same setting: the entry for `CS(=O)(=O)Nc1cccc(NC(=O)c2cccc3c(-c4cccc(C(N)=O)c4)coc23)c1` is “inactive”; for `Cc1ccc(-c2noc(CCCC(=O)NC3CCCC3)n2)cc1` it is 7.08 µM (active). Same read-out and setting: then `O=C(/C=C/c1ccccc1Cl)c1ccccc(=O)c1O`, with “inactive”; and `CCC(=O)NC(c1cc(Cl)c2cccnc2c1O)C(C)C` (stereo not drawn), with 3.98 µM (active).

As for `Cc1cc(O)c(C(C)C)cc1N=Cc1ccc(N(C)C)cc1`, the activity change, negative = inhibition was 0.592% [at 11.4 µM] (inactive).

Take `COc1ccc(-c2c[n+]3c(n2-c2ccc(C)cc2)CCCCC3)cc1`: the Potency was 6.31 µM (active). Same read-out and setting: then `Cn1cccc1/C=N/N1CCN(Cc2ccccc2Cl)CC1`, with “inactive”. Still for that read-out and setting: the figure for `COCCNC(=O)c1cccc(Nc2nc(-c3ccccc3)c3cc(Cl)ccc3n2)c1` is 15.8 µM (active); for `C=CCc1cccc(/C=N/NC(=O)CNc2ccccc2)c1O` it is 2 µM (active); for `CCOC(=O)c1ccc(/C=C2/C=C(c3ccccc3)N(c3ccc(Cl)c(C(=O)O)c3)C2=O)cc1` it is 12.6 µM (active). Same read-out and setting: then `CC(=O)N1c2ccc(S(=O)(=O)N3CCC(C(=O)N4CCN(c5ccc(Cl)cc5)CC4)CC3)cc2CC1C` (stereo not drawn), with 7.94 µM (active). For `Cc1ccc2[nH]c(O)c(N=NC(=O)C3CC3c3ccccc3)c2c1Br` (stereo not drawn), the activity change, negative = inhibition is -21.9% [at 11.4 µM] (inactive). `COC(=O)c1ccc(Oc2nc(NC(C)C)nc(N(C)C)n2)cc1`: the activity change, negative = inhibition is -22.6% [at 11.4 µM] (inactive). On to `Cc1ccc(S(=O)(=O)/C(=C/Cl)NC(=O)c2ccccc2)cc1`, for which the Potency is 11.2 µM (active). Regarding `c1ccc(CNc2nc(-c3ccccn3)nc3ccccc23)cc1`, the Potency was 4.47 µM (active). Still for that read-out and setting: then `CN(C)CCCNc1nc2cc(-c3ccc(F)cc3)sc2c(=O)n1C`, with “inactive”; and `O=C(Nc1ccc2oc(=O)ccc2c1)c1ccc(-c2cccc(Cl)c2)o1`, with “inactive”. Still for that read-out and setting: the figure for `O=C1/C(=C/c2ccc([N+](=O)[O-])cc2)C=C(c2ccccc2)N1c1ccc(O)cc1` is 3.98 µM (active); for `C=CS(=O)(=O)c1c2cc(OC)ccc2nc2ccc(OC)cc12` it is “inactive”. For `O=c1[nH]c(CN2CCN(c3ncccn3)CC2)nc2c(Br)cc(Br)cc12`, the activity change, negative = inhibition is -16.4% [at 11.4 µM] (inactive). As to `CN(C)c1ccccc1-c1cc(NC=O)c2ncc(-c3cccc(C(F)(F)F)c3)n2c1`, the activity change, negative = inhibition was -12.7% [at 11.4 µM] (inactive).

Take `CCc1nc2c(OCc3ccc(Cl)cc3Cl)cccn2c1N(C=O)Cc1ccc(OC)cc1`: the Potency was 3.16 µM (active).

`CC[C@]12c3[nH]c4ccc(Cl)cc4c3CCN1C(=O)[C@@H](CC(=O)NCC13CC4CC(CC(C4)C1)C3)C[C@@H]2C(=O)N1CCN(C(=O)C2CC2)CC1`: the Potency was 14.1 µM (active). In the case of `CN(C)c1nc(N/N=C/c2c[nH]c3ccccc23)nc(N2CCOCC2)n1`, the activity change, negative = inhibition is -16.1% [at 11.4 µM] (inactive). Regarding `Cc1ccc(C)n1-c1ccc(C(=O)N2CCC(C(N)=O)CC2)cc1`, the activity change, negative = inhibition is 4.95% [at 11.4 µM] (inactive).

Regarding `CC(=O)N1CCN(c2ccc(Oc3ccc([N+](=O)[O-])c(C(F)(F)F)c3)cc2)CC1`, the Potency is 7.94 µM (active).

Consider `COc1ccc(C(=O)N2CCN(c3nc(C4CC4)nc4sc(C)c(C)c34)CC2)cc1`, for which the Potency is 17.8 µM (active). On to `C/C(=N\NC(=O)C1CCCN(S(=O)(=O)c2ccccc2)C1)c1ccccn1` (stereo not drawn), for which the Potency was 1.41 µM (active). `CN(C)CCNc1ncnc2c1sc1nc(N3CCCC3)c3c(c12)CC(C)(C)OC3`: the Potency result was “inactive”. The same measure, in the same setting: the entry for `Cc1ccc2nc(NC(=O)/C=C/c3ccc4c(c3)OCO4)sc2c1` is “inactive”; for `O=C(N/N=C/c1cc(Cl)ccc1O)c1cccnc1` it is 0.631 µM (active). Turning to `CN(C)c1ccc(Cc2cc3c(O)ccc(O)c3cc(Cc3ccc(N(C)C)cc3)c2=O)cc1`, the activity change, negative = inhibition is -9.62% [at 11.4 µM] (inactive).
